Screening results (PubChem BioAssay)
The sample as a whole holds a higher share of hits than the screen did.
Pf apPOL block = Pf-apPOL DNA polymerase inhibition. 0.25% of 210,000 active. inhibition, % at 10 µM. Recombinant Pf-apPOL, molecular beacon fluorescence, 1.5 h
mHTT CaM bind = disrupts binding of mutant huntingtin to calmodulin | inhibition, % at 15 µM | 3.6% of 190,000 active | AID 1671202 | P42858 | AlphaScreen His-mHTT/GST-CaM binding, luminescence;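 also: 0% = both proteins with DMSO and 100% = one protein alone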
* = called active by the depositor; nt = no result given; ! = a repeat was not active. Rule as the data show it: active = inhibition above about 50%; inactive = the rest.

SMILES	Pf apPOL block	mHTT CaM bind
Cc1ccc(NC(NC(=O)Nc2ccccc2)C(Cl)(Cl)Cl)cc1 (stereo unspecified)	-1	85*
Cc1ccc(NC2=C(n3nnc4ccccc43)C(=O)c3ccccc3C2=O)cc1	3	52*
O=C(Nc1ccc2nc(-c3ccco3)c(-c3ccco3)nc2c1)N1CCN(c2ccccn2)CC1	-13	66*
CCCN1C(=O)Cc2cc(C(=O)N3CCN(c4ccc(F)cc4)CC3)ccc21	-5	51*
CCC(CO)NCC(O)Cn1c2c(c3cc(C)ccc31)CCCC2 (stereo unspecified)	-8	54*
Cc1cccc(C(=O)Nc2ccc(S(=O)(=O)N3CCCCCC3)cc2)c1	2	-12
COc1cc(OC)c(OC)cc1CN1CCN(c2ccccc2OC)CC1	-6	-1
N#CC(=Cc1cccc([N+](=O)[O-])c1)c1nn(-c2ccccc2)c(-n2cccc2)c1C#N	-3	nt
COc1ccc(N=C2NC(=O)/C(=C\c3ccco3)S2)cc1	-21	43
COc1ccc(C(=O)N2CCN(c3nc(CN4CCOCC4)cs3)CC2)cc1OC	-4	9
CCCSc1nnc2c(n1)OC(c1cc3c(cc1[N+](=O)[O-])OCO3)Nc1ccccc1-2 (stereo unspecified)	4	-6
CC(=O)NCC(=O)NC(C(=O)Nc1ccc2c(c1)OCO2)c1ccc(C)cc1 (stereo unspecified)	-4	5
CCN(CC)c1ccc(N)c(C)c1	-9	58*
NS(=O)(=O)c1ccc(NC(NC(=O)c2cccc(Cl)c2)C(Cl)(Cl)Cl)cc1 (stereo unspecified)	0	10
Cc1ccc(-c2nc3ccccc3s2)cc1NC(=O)c1ncn[nH]1	-4	98*
Cc1ccc(NC(=O)c2csc(-c3ccc(C)n3C)n2)cc1	-6	60*
COc1ccc(N2CCN(C(=O)c3ncn[nH]3)CC2)cc1	-6	15
O=C(c1ccc(-n2nnc3ccccc3c2=O)cc1)N1CCN(c2ccccn2)CC1	-2	19
CC(=O)Nc1nonc1N1C(=N)S/C(=C\c2ccc(-c3ccc(F)c(Cl)c3)o2)C1=O	1	26
CCOC(=O)C(=O)N1CCC(Cn2ccnc2CC)CC1	-4	-14
COc1cc(OC)c(CNc2ccc(F)c(F)c2)cc1Br	8	10
CCC(=O)N1CCc2sc(S(=O)(=O)Nc3ccccc3)cc2C1	0	9
Nc1ccc2[nH]c3c(c2c1)CCCC3	nt	68*
COc1ccc(C2=NC3(CCCCC3)N(CC(=O)Nc3ccc(F)cc3)C2=O)cc1	-7	66*
Cc1cc2n(n1)CCC(=O)N2CCCC(=O)NCCCN1CCCCC1C (stereo unspecified)	-2	-5
SMILES	Pf apPOL block	mHTT CaM bind
CN(CCCNC(=O)C1CCN(c2ccc(N3CCCCC3)nn2)CC1)c1ccccc1	-9	54*
O=C(Nc1ccc2c(N3CCOCC3)ncnc2c1)c1cccc(F)c1	0	6
CN(C)S(=O)(=O)N1CCN(Cc2nc3ccccc3[nH]2)CC1	-4	-15
COc1ccc(CNC(=O)c2cnn3c(C)c(Cc4cccc(Cl)c4)c(C)nc23)cc1	-6	5
COc1cccc2c1OC1(C=C2)N(C)c2ccc([N+](=O)[O-])cc2C1(C)C (stereo unspecified)	5	8
O=C(/C=C/c1ccco1)Nc1c2c(nn1-c1ccc(F)cc1)CSC2	1	98*
COc1ccc(OC)c(CNC(=O)CN2C(=O)CCCc3ccccc32)c1	-4	5
COc1ccc(C2CC(c3ccc(Br)cc3)Nc3nnnn32)cc1 (stereo unspecified)	-2	13
COc1ccc(C(=O)C[n+]2cc(Br)cc3ccccc32)cc1[N+](=O)[O-]	0	44
O=C1CC2CS(=O)(=O)CC2N1c1cc(Oc2ccc(F)cc2)cc([N+](=O)[O-])c1 (stereo unspecified)	3	27
Cc1ccc(Cl)cc1-n1ccnc(NC(=O)Nc2ccccc2)c1=O	-2	-3
N#Cc1cc2c(N)c(C(=O)c3ccc(Cl)cc3)sc2nc1N	-11	11
Cc1ccccc1-n1nc2c(c1NC(=O)c1ccc(Cl)cc1)CSC2	-2	71*
COc1ccc(NC(=O)/C(C#N)=C/c2cc(C)n(-c3ccc(F)cc3)c2C)cc1	0	1
COc1cccc(/C=C2\C(=O)NN(c3ccccc3)C2=O)c1	2	6
CC(C)(C)C(=O)Nc1c(-c2ccc(F)c(F)c2)nc2ccccn12	3	1
Cn1ncc([N+](=O)[O-])c1C(=O)NNC(=S)NC1CC1	nt	-2
CC(=O)Nc1ccccc1/C=C/c1ccc2c(C)cc(C)c(O)c2n1	-5	4
CC(C)(C)C1C/C(=C\c2cccnc2)C(=O)/C(=C/c2cccnc2)C1 (stereo unspecified)	-1	14
CCC(C)(C)c1ccc(OCC(O)CN2CCOCC2)c(C(C)(C)CC)c1 (stereo unspecified)	5	94*
CCOc1ccccc1CN1CCc2nc(Nc3cc(OC)ccc3OC)ncc2C1	-4	63*
CC1CC(NC(=O)CC2CSc3nccc(=O)n32)CC(C)(C)C1 (stereo unspecified)	4	3
O=[N+]([O-])c1ccccc1CNC12CC3CC(CC(C3)C1)C2	-4	3
C=C1CCN([C@@H](CC(C)C)C(=O)NCc2ccc(Cl)cc2)S(=O)(=O)c2ccccc21	-2	70*
Nc1ccc(-c2nc3ccccc3n2CCCOc2ccccc2)cc1	12	51*
SMILES	Pf apPOL block	mHTT CaM bind
COc1ccc(C2NC(=O)NC(C)=C2C(=O)Nc2ccc(F)c(F)c2)cc1OC (stereo unspecified)	65*!	-1
COc1ccc(OCC2c3cc(OC)c(OC)cc3CCN2C(=O)c2ccc(C)cc2)cc1 (stereo unspecified)	2	77*
COc1ccc(CCN2C(=O)CCC2(C)C(=O)NCc2ccccc2)c(OC)c1OC (stereo unspecified)	-3	4
CCN(CC)c1nc(C)nc2sc(C(=O)Nc3cc(OC)ccc3OC)c(C)c12	-3	-4
CN1CCc2cc(C(CNC(=O)c3ccccc3Br)N3CCOCC3)ccc21 (stereo unspecified)	-24	38
Cc1cc2ncn(CC(O)COc3c(C)cccc3C)c2cc1C (stereo unspecified)	-6	46
c1ccc(-c2csc(NCc3ccco3)n2)nc1	-18	99*
CCN1c2cc(C)ccc2-n2cccc2C12CCN(C(=O)Cc1cccs1)CC2	-2	98*
O=C(Nc1ccccc1Cl)N1CCC2(CC1)Nc1cc(F)ccc1-n1cccc12	-1	34
C1CCCN(C2CCN(C3CC4CCC3C4)CC2)CC1 (stereo unspecified)	-7	81*
Cc1ccc(-c2cc(CN(C(=O)C3CC3)C(C)C)no2)cc1C	27	9
Cc1cc(C(c2cc(C)c(N)c(C)c2)c2ccco2)cc(C)c1N	-3	46
O=S(=O)(c1cccs1)n1cnc2ccccc21	-13	-2
COCCN1COc2ccc3c(c2C1)OC(=Cc1ccc(OC)c(OC)c1)C3=O	-15	15
CCC(=O)Nc1cnc(-c2ccc(F)cc2)nc1	2	-2
CC(C)CC1C(=O)N(Cc2cn(CCC3OCCO3)nn2)CCS(=O)(=O)N1Cc1ccc(-c2cccc(N(C)C)c2)cc1 (stereo unspecified)	2	72*
COc1ccc(NC(=O)[C@@H]2CC=C[C@@H]3CCN(Cc4ccccc4)C(=O)[C@@H]32)cc1	-4	2
CCCn1cnnc1C1CCCCN1Cc1ccoc1 (stereo unspecified)	-3	17
Fc1ccc(Nc2nc(-c3ccccc3)cs2)cc1	1	30
O=C(c1ccc(F)c(Cl)c1)N1CCC(n2c(-c3ccoc3)nc3cccnc32)C1 (stereo unspecified)	-3	99*
Cc1ccccc1C(=O)c1cn[nH]c1-c1ccccc1O	-11	2
